The values below come from PubChem BioAssay (NCATS).

Results filed as inconclusive are left out. Calls of active or inactive are those of the source. Calls follow the shape of the dose curve; as a rule, active = well fitted curve in the direction sought with a large enough effect; inconclusive = small, poorly fitted or top-dose-only effect, or another doubt; inactive = no such curve, though single readings can be large; an effect the other way counts as inactive or inconclusive.

A short description of experiment [1]: Quantitative High-Throughput drug screen in 47 multiple myeloma cell lines against the NCATS MIPE library collection: JIM3_ECACC cell viability assay (AID 1918963; also: nearly all actives have a fitted effect of over 35% in size; also: potency is read from the fitted curve at half-maximal effect). Put shortly:
(§1)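 CellTiter-Glo luminescence (ATP) after 48 h compound exposure, 37C/5% CO2; 500 cells/well; MIPE 4.0 approved/investigational drugs pinned in; DMSO = 100%, media only = 0% viability.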

The nature of experiment [2]: Quantitative High-Throughput drug screen in 47 multiple myeloma cell lines against the NCATS MIPE library collection: JIM1_ECACC cell viability assay (AID 1918964). In a few lines:
(§2)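 Luminescent ATP measurement with CellTiter-Glo gives viability, scaled between DMSO-only wells (100%) and media-only wells (0%). Cells, 500 per well, faced library compounds for 48 hours at 37C.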

A short description of experiment [3]: Quantitative High-Throughput drug screen in 47 multiple myeloma cell lines against the NCATS MIPE library collection: H1112_PLB cell viability assay (AID 1918967; also: nearly all actives have a fitted effect of over 30% in size; also: potency is read from the fitted curve at half-maximal effect). Put shortly: as §2
A short description of experiment [4]: Quantitative High-Throughput drug screen in 47 multiple myeloma cell lines against the NCATS MIPE library collection: Karpas25_ECACC cell viability assay (AID 1918968; also: nearly all actives have a fitted effect of over 35% in size; also: potency is read from the fitted curve at half-maximal effect). Put shortly:
as §2

The nature of experiment [5]: Quantitative High-Throughput drug screen in 47 multiple myeloma cell lines against the NCATS MIPE library collection: KMS12PE_JCRB cell viability assay (AID 1918972). Also: nearly all actives have a fitted effect of over 30% in size. Also: potency is read from the fitted curve at half-maximal effect. Put shortly:
(§3)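 Myeloma cells (500 per well) were exposed to MIPE 4.0 compounds by pin transfer and incubated 48 hours at 37C, 5% CO2. Viability was read as ATP by CellTiter-Glo luminescence, normalised to DMSO (100%) and media-only (0%) wells.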

Experiment [6] can be described thus: Quantitative High-Throughput drug screen in 47 multiple myeloma cell lines against the NCATS MIPE library collection: KMS26_JCRB cell viability assay (AID 1918975). Also: nearly all actives have a fitted effect of over 45% in size. Also: potency is read from the fitted curve at half-maximal effect. Put shortly: (§4)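 We plated 500 myeloma cells per well, pinned in MIPE 4.0 compounds, and incubated for 48 hours at 37C. ATP was then quantified with CellTiter-Glo, with DMSO and media-only wells defining 100% and 0%.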

Experiment [7] in a line: Quantitative High-Throughput drug screen in 47 multiple myeloma cell lines against the NCATS MIPE library collection: MOLP8_DSMZ cell viability assay (AID 1918977). Also: nearly all actives have a fitted effect of over 45% in size. Also: potency is read from the fitted curve at half-maximal effect. In a few lines: (§5)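 Myeloma cells (500/well) treated with MIPE 4.0 compounds for 48 h at 37 °C, 5% CO2. Viability read as ATP via CellTiter-Glo luminescence after 5 min at RT; DMSO-only wells = 100%, media-only = 0% viability.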

Experiment [8] can be described thus: Quantitative High-Throughput drug screen in 47 multiple myeloma cell lines against the NCATS MIPE library collection: NCIH929_DSMZ cell viability assay (AID 1918978). Also: nearly all actives have a fitted effect of over 35% in size. Also: potency is read from the fitted curve at half-maximal effect. In a few lines: as §5
Experiment [9] in a line: Quantitative High-Throughput drug screen in 47 multiple myeloma cell lines against the NCATS MIPE library collection: OCIMY1_PLB cell viability assay (AID 1918979). Also: nearly all actives have a fitted effect of over 35% in size. Also: potency is read from the fitted curve at half-maximal effect. In a few lines:
as §5

Experiment [10] in a line: Quantitative High-Throughput drug screen in 47 multiple myeloma cell lines against the NCATS MIPE library collection: MM1S_ATCC cell viability assay (AID 1918980). Also: nearly all actives have a fitted effect of over 45% in size. Also: potency is read from the fitted curve at half-maximal effect. Put shortly: as §5
Experiment [11] can be described thus: Quantitative High-Throughput drug screen in 47 multiple myeloma cell lines against the NCATS MIPE library collection: MM1R_ATCC cell viability assay (AID 1918981). Also: nearly all actives have a fitted effect of over 35% in size. Also: potency is read from the fitted curve at half-maximal effect. Put shortly:
as §5

Experiment [12] is described as follows: Quantitative High-Throughput drug screen in 47 multiple myeloma cell lines against the NCATS MIPE library collection: KHM11_PLB cell viability assay (AID 1918962). Also: nearly all actives have a fitted effect of over 35% in size. Also: potency is read from the fitted curve at half-maximal effect. Put shortly: as §1
Experiment [13] can be described thus: Quantitative High-Throughput drug screen in 47 multiple myeloma cell lines against the NCATS MIPE library collection: KMS12BM_JCRB cell viability assay (AID 1918971). Also: nearly all actives have a fitted effect of over 35% in size. Also: potency is read from the fitted curve at half-maximal effect. In a few lines: as §4
A short description of experiment [14]: Quantitative High-Throughput drug screen in 47 multiple myeloma cell lines against the NCATS MIPE library collection: MMM1_PLB cell viability assay (AID 1918976). Put shortly: as §5
Experiment [15] is described as follows: Quantitative High-Throughput drug screen in 47 multiple myeloma cell lines against the NCATS MIPE library collection: INA6_PLB cell viability assay (AID 1918965; also: nearly all actives have a fitted effect of over 55% in size; also: potency is read from the fitted curve at half-maximal effect). In a few lines:
as §3

Experiment [16] can be described thus: Quantitative High-Throughput drug screen in 47 multiple myeloma cell lines against the NCATS MIPE library collection: KMS20_JCRB cell viability assay (AID 1918973). Also: nearly all actives have a fitted effect of over 45% in size. Also: potency is read from the fitted curve at half-maximal effect. Put shortly: as §2
A short description of experiment [17]: Quantitative High-Throughput drug screen in 47 multiple myeloma cell lines against the NCATS MIPE library collection: KMS27_JCRB cell viability assay (AID 1918970). Also: nearly all actives have a fitted effect of over 30% in size. Put shortly: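 ATP-based viability (CellTiter-Glo luminescence) is measured in cells treated 48 h with approved and investigational drugs at 37 °C. Controls are DMSO-only wells for full viability and media-only wells for none.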

The nature of experiment [18]: Quantitative High-Throughput drug screen in 47 multiple myeloma cell lines against the NCATS MIPE library collection: JJN3_DSMZ cell viability assay (AID 1918966; also: nearly all actives have a fitted effect of over 50% in size). Put shortly:
as §2

The nature of experiment [19]: Quantitative High-Throughput drug screen in 47 multiple myeloma cell lines against the NCATS MIPE library collection: KMS21BM_JCRB cell viability assay (AID 1918974). Conditions: ATP luminescence, 48 h; viability: at 45.8 µM (top of the series). In a few lines:
as §2

Take `CC(N)C12CC3CC(CC(C3)C1)C2` (stereo not drawn): the Potency result in experiment [1], in [2], in experiment [3], in experiment [4], in [5] and in experiment [6] was “inactive” each time. Moreover, the Potency result in [7], in [8], in experiment [9], in experiment [10] and in [11] was “inactive” each time.

Turning to `CCc1c2c(nc3ccc(OC(=O)N4CCC(N5CCCCC5)CC4)cc13)-c1cc3c(c(=O)n1C2)COC(=O)[C@]3(O)CC`, the Potency in [12] is 1.48 µM (active); in experiment [3], 1.32 µM (active); in experiment [4] it was 2.64 µM (active); in [13], 0.264 µM (active); in experiment [5], 0.526 µM (active); in experiment [6] it was 0.166 µM (active). The Potency in [14] is 0.935 µM (active); in [7], 0.148 µM (active); in experiment [8], 16.6 µM (active); in experiment [10] it was 1.32 µM (active); in experiment [11] it was 1.05 µM (active).

For `COc1cccc(N(C)C(=S)Oc2ccc3c(c2)CCCC3)n1`, the Potency result in experiment [1], in experiment [3], in experiment [13], in [6], in [7] and in experiment [8] was “inactive” throughout. Besides, the Potency result in [9] and in experiment [11] was “inactive” throughout. The Potency was 16.6 µM (active) in experiment [15] and 18.7 µM (active) in experiment [10].

With `CCCN[C@H]1CCc2nc(N)sc2C1`, the Potency result in experiment [1], in experiment [2], in experiment [15], in [3], in [16] and in experiment [7] was “inactive” throughout. The Potency entry in experiment [9] is “inactive”. For the same molecule, the results for the Potency in experiment [4] and in experiment [10] were 2.09 µM (active) and 0.833 µM (active), respectively.

On to `OCc1ccc(-c2nn(Cc3ccccc3)c3ccccc23)o1`, for which the Potency is 2.64 µM (active) in experiment [12]; 9.35 µM (active) in [4]; 10.5 µM (active) in experiment [13]; 1.05 µM (active) in experiment [14]; 14.8 µM (active) in experiment [8]; 4.18 µM (active) in experiment [10]. Moreover, the Potency in experiment [11] is 8.33 µM (active). Besides, the Potency result in [1], in experiment [17] and in [9] was “inactive” in each case.

In the case of `COC(=O)Nc1nc2ccc(C(=O)c3ccccc3)cc2[nH]1`, the Potency in experiment [1] is 2.96 µM (active); in experiment [15], 1.18 µM (active); in [3], 2.64 µM (active); in experiment [4], 3.72 µM (active); in experiment [13] it was 1.48 µM (active); in experiment [16] it was 1.32 µM (active). The Potency was 8.33 µM (active) in experiment [6]; 3.72 µM (active) in experiment [8]; 0.833 µM (active) in [9]; 3.72 µM (active) in experiment [10]; 1.66 µM (active) in [11].

On to `CO[C@@H]1[C@@H](OC(N)=O)[C@@H](O)[C@H](Oc2ccc3c(O)c(NC(=O)c4ccc(O)c(CC=C(C)C)c4)c(=O)oc3c2C)OC1(C)C`, for which the Potency is 2.64 µM (active) in experiment [12]; 5.26 µM (active) in [1]; 5.9 µM (active) in [4]; 2.96 µM (active) in experiment [13]; 9.35 µM (active) in experiment [6]; 8.33 µM (active) in experiment [11]. Also, the Potency result in [3] and in [9] was “inactive” each time.

For `CC(=O)[C@H]1CC[C@H]2[C@@H]3CC=C4C[C@@H](O)CC[C@]4(C)[C@H]3CC[C@]12C`, the Potency result in [12], in experiment [1], in experiment [3], in [4], in experiment [5] and in experiment [8] was “inactive” in each case. Besides, the Potency entry in experiment [9] and in experiment [10] was “inactive” throughout.

By viability is commonly meant a read-out of living cells in per cent, often relative to untreated cells. As to `CC(C)OC(=O)C(C(=O)OC(C)C)=C1SC=CS1`, the Potency result in experiment [1], in experiment [2], in [18], in [3], in experiment [4] and in [5] was “inactive” throughout. In addition, the Potency entry in [8] and in [9] was “inactive” each time. In addition, the Potency in experiment [13] is 14.8 µM (active); in [6] it was 0.003 µM (active). The viability in experiment [19] was 403% (active).

Regarding `N[C@@H](Cc1ccc(O)c(O)c1)C(=O)O`, the Potency result in experiment [1], in [2], in experiment [3], in experiment [4], in [5] and in experiment [16] was “inactive” throughout. Further, the Potency entry in experiment [8] is “inactive”.

As for `O=c1oc2c(O)c(O)cc3c(=O)oc4c(O)c(O)cc1c4c23`, the Potency result in experiment [1], in [15], in experiment [3], in [4], in experiment [5] and in [8] was “inactive” throughout. For the same molecule, the Potency result in [9] and in [11] was “inactive” in each case.

`CO[C@@]12[C@H](COC(N)=O)C3=C(C(=O)C(C)=C(N)C3=O)N1C[C@@H]1N[C@@H]12`: the Potency in experiment [12] was 33.2 µM (active); in experiment [1], 26.4 µM (active); in [3], 23.5 µM (active); in experiment [13], 23.5 µM (active); in experiment [6], 23.5 µM (active); in experiment [14], 23.5 µM (active). Besides, the Potency is 23.5 µM (active) in [7], 26.4 µM (active) in experiment [8], 0.264 µM (active) in experiment [10] and 11.8 µM (active) in experiment [11].

Take `C[C@]12C=CC(=O)C=C1CC[C@@H]1[C@@H]2C(=O)C[C@@]2(C)[C@H]1CC[C@]2(O)C(=O)CO`: the Potency entry in [1], in [15], in experiment [3], in experiment [13], in experiment [5] and in [6] was “inactive” in each case. Also, the Potency entry in experiment [8], in experiment [9], in experiment [10] and in [11] was “inactive” each time.

`CCOCC(O)COc1ccc(NC(=O)CC[S+](C)C)cc1` (stereo not drawn): the Potency result in [12], in [1], in experiment [3], in experiment [4], in [17] and in experiment [13] was “inactive” each time. Moreover, the Potency entry in [7], in [8] and in experiment [11] was “inactive” each time.

For the molecule `CC1(C)[C@H](C(=O)O)N2C(=O)C[C@H]2S1(=O)=O`, the Potency result in [1], in experiment [15], in experiment [3], in experiment [4], in experiment [13] and in [5] was “inactive” each time. For the same molecule, the Potency result in [6], in [8] and in experiment [11] was “inactive” throughout. In experiment [10], the Potency was 26.4 µM (active).

With `CS(=O)(=O)c1ccc([C@@H](O)[C@@H](CO)NC(=O)C(Cl)Cl)cc1`, the Potency was 9.35 µM (active) in experiment [1]; 11.8 µM (active) in [15]; 16.6 µM (active) in experiment [4]; 2.35 µM (active) in [5]; 7.43 µM (active) in experiment [10]. The Potency result in [3], in [17], in experiment [13], in experiment [6] and in [9] was “inactive” throughout.

Turning to `CCCc1cc(C(N)=S)ccn1`, the Potency entry in experiment [12], in experiment [1], in experiment [3], in [4], in experiment [13] and in experiment [5] was “inactive” throughout. The Potency result in experiment [7], in experiment [8], in experiment [9] and in [11] was “inactive” throughout.
